Screening data (PubChem)
Hits are enriched below; roughly 0.53% of the tested compounds scored in any of these assays.
Rango release inh: inhibitors of RanGTP-induced Rango-importin beta complex dissociation; O95149+P62826; Biochemical FRET Rango-importin beta, RanGTP-induced dissociation; Potency, µM (highest dose often 46.1 µM), inactives show top-dose activity change, negative = inhibition; actives 0.071% (n = 340,000); AID 540253; further: potency means the concentration at half of the fitted maximal effect; % of control where 0% means no effect; nearly all actives have a fitted effect of over 45% in size
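Compounds sat 5 min at room temperature with 0.1 uM Rango biosensor plus 0.25 uM importin beta, then FRET pre-read. RanGTP-RCC1 (0.6 uM Ran, 2mM GTP, 0.2 uM RCC1) added for 45 min, and the CFP/YFP post-read measured blocked complex dissociation.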
Rango-impB inh: prevents formation of the Rango-importin beta complex. Q14974. Rango CFP/YFP FRET sensor + importin beta, 45 min. Potency, µM (doses to about 92.2 µM), inactives show at the top dose inhibition of complex formation. actives 0.031% (n = 340,000). AID 540263;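 further: potency means the concentration at half of the fitted maximal effect; 0% = DMSO wells and 100% = buffer wells lacking importin beta; nearly all actives have a fitted effect of over 15% in size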
Target sequence (Q14974 whole entry, looked up): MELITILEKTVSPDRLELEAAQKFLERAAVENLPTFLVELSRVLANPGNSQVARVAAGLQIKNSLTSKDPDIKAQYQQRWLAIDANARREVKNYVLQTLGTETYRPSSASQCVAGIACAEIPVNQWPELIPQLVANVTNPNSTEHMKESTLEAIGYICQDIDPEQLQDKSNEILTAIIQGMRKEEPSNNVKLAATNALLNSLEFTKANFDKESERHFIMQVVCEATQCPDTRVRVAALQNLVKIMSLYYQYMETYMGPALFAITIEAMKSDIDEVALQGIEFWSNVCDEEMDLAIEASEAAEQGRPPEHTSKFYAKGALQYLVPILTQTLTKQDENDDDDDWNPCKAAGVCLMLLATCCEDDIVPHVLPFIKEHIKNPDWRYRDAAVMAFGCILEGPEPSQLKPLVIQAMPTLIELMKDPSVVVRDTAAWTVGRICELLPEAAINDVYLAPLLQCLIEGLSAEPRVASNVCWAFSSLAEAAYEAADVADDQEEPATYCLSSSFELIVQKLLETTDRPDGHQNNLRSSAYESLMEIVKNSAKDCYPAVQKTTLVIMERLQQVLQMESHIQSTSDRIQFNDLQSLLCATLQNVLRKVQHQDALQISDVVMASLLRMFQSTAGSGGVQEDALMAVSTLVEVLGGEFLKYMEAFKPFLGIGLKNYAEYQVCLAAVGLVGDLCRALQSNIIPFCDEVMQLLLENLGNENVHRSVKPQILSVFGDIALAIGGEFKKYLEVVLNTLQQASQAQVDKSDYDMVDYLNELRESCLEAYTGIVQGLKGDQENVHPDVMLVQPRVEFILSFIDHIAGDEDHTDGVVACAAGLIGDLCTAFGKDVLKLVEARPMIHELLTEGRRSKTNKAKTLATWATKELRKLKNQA
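FRET biosensor (snurportin 1 IBB flanked by EYFP and cerulean), 50 nM, with compound 5 min, then 0.125 microM importin beta in PBS, 1 mM DTT, 0.02% Tween-20, 0.1% BSA. CFP/YFP ratio read after 45 min at room temperature; pre-read flags interference.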
Giardia kill: kills Giardia lamblia. Giardia lamblia trophozoite viability. activity change, % at 7.66 µM, hits read low. actives 0.15% (n = 340,000); in the data active means activity change below about -80%; inconclusive means between about -30% and that limit;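 further: parasites exposed to compound for two days anaerobically before the ATP read; on the % scale 0 is the no-effect control and ±100 the full control effect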
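ATP-content bioluminescence gauges trophozoite survival. Cells (100/well) receive compound and incubate anaerobically for 48 hrs at 37 deg C; detection reagent follows for 15-30 min at room temperature.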
CCT chaperon mod: changes cytosolic chaperonin activity; purified chaperonin ATPase assay, HTRF ADP detection, 30 min; activity change, % (concentration not given with the values), hits read low; actives 0.3% (n = 360,000); in the data active means activity change below about -30%; further: on the % scale 0 is the no-effect control and ±100 the full control effect
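ATPase activity: ADP formed was measured by HTRF Transcreener (665/615 nm ratio) after 30 min at 37 deg C with 10 uM ATP. Compounds screened at one 76 uM concentration against 40 or 20 nM TRiC in Tris pH 7.4/KCl/MgCl2/DTT buffer.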
MmCpn inh: inhibitors of Methanococcus maripaludis chaperonin TRiC (MmCpn); purified Mm-Cpn ATPase, ADP Transcreener TR-FRET; Potency, µM (highest dose often 76.9 µM), without a hit: at the highest dose activity, negative = inhibition, usual class: inhibitors; actives 0.031% (n = 330,000); active means well fitted inhibition curve with a large enough effect; inconclusive means small, poorly fitted or top-dose-only effect; further: potency means the concentration at half of the fitted maximal effect; on the % scale 0 is the no-effect control and ±100 the full control effect; nearly all actives have a fitted effect of over 80% in size
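Inhibition of chaperonin ATP hydrolysis is measured as reduced ADP production, detected by competitive TR-FRET in which signal falls with ADP. Final enzyme 25 nM and ATP 10 uM, reacted 30 min at 37°C.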
An asterisk follows results filed as active; ? = inconclusive; . = no result given; [ ] = remark or other dose. Unless noted, the call rests on the fitted dose curve.

SMILES | Rango release inh | Rango-impB inh | Giardia kill | CCT chaperon mod | MmCpn inh
Cc1ccc2nsnc2c1NC(=O)c1ccc([N+](=O)[O-])o1 | 1% | -3% | -85* | 0 | 2%
S=C(NN=Cc1ccccn1)N(Cc1ccccn1)Cc1ccccn1 | 32% | 0% | -11 | -43* | .
CCOC(=O)c1c(/C=N/Nc2ccccc2)c2sc(C)cc2n1C | . | . | . | . | -3%
CNc1nc(-c2ccccc2)c(-c2ccccc2)s1 | . | . | 10 | . | .
O=C(c1ccccc1)n1nc(-c2ccccc2)nc1NCc1ccco1 | 15% | -5% | -13 | -1 | 3%
CC(=O)Oc1cccc(N2C(=O)c3cccc4c([N+](=O)[O-])ccc(c34)C2=O)c1 | 1.8µM*[inhibitor] | ? | -6 | 1 | -6%
Cc1ccc(NC(=O)c2ccc(NC(=O)C3CCCC3)cc2)c(C)c1 | . | . | 7 | . | .
Cc1cccc(NC(=O)c2ccc([N+](=O)[O-])o2)c1C | -10% | 0% | -97* | -1 | -1%
O=C(Nc1ccccc1F)c1ccc([N+](=O)[O-])s1 | -15% | ? | ? | 2 | -4%
Cn1c(=S)[nH]c2scc(-c3cccs3)c2c1=O | -12% | 1% | 0 | -36* | ?
COc1ccccc1NC(=O)c1ccc(COc2ccccc2OC)o1 | -1% | -3% | -15 | -2 | 0%
CCOC(=O)n1c2ccccc2c(=O)n1CCO | . | . | . | -33* | .
CC(C)C(=O)N1CCN(c2ccccc2NC(=O)c2ccc([N+](=O)[O-])o2)CC1 | 1% | -2% | -89* | -1 | -1%
Cc1ccc(C(=O)n2nc(-c3ccccc3)nc2NCc2ccco2)cc1 | 7% | 3% | -7 | -60* | -3%
N[C@@]12CCc3nonc3[C@]1(O)CC(c1ccccc1)=[N+]2[O-] | -8% | -1% | 1 | -63* | 2%
CC(=O)OCC(NC(=O)C(CCCCNC(=O)OCc1ccccc1)NC(=O)OC(C)(C)C)C1OC(n2ccc(=O)[nH]c2=O)C(OC(C)=O)C1OC(C)=O (configuration not stated) | . | . | -4 | . | .
Cc1ccc(NC(=O)c2ccc([N+](=O)[O-])o2)cc1C | 2% | 11% | -94* | 1 | -1%
CC(=O)NCc1cc(Cl)c2cccnc2c1O | . | . | . | . | -4%
CS(=O)(=O)N1CCN(c2ccccc2NC(=O)Cc2ccc(Cl)cc2)CC1 | -1% | 1% | 19 | -32* | 0%
Cc1ccc2nsnc2c1NC(=O)c1ccc(-c2cc(Cl)ccc2Cl)o1 | 0% | -3% | -5 | -3 | -3%
O=C(Nc1cc(S(=O)(=O)N2CCOCC2)ccc1N1CCCC1)c1ccccc1F | . | . | . | -1 | .
CCOC(=O)c1c(NC(=O)c2ccc(-n3cnnn3)cc2)sc2c1CCCC2 | 21µM* | -7% | 7 | 1 | 0%
Cc1ccccc1CN(C)CC(=O)NC(C)CCc1ccccc1 (configuration not stated) | 3% | 2% | 1 | -94* | 0%
O=C1CC(c2ccco2)CC2=C1C(c1ccncc1)n1nc(C(F)(F)F)nc1N2 (configuration not stated) | . | . | 3 | . | .
Cc1cc2ccccc2n1CCNC(=O)c1cccs1 | ? | ? | 13 | -1 | 28µM*
SMILES | Rango release inh | Rango-impB inh | Giardia kill | CCT chaperon mod | MmCpn inh
O=C(Nc1cccc(NC(=O)c2ccccc2Cl)c1)c1ccc([N+](=O)[O-])o1 | 4% | 0% | -103* | 0 | -2%
CC1(C)c2[nH]c3ccccc3c2C[C@H]2C(=O)N(Cc3ccccc3)C(=O)N21 | -22% | 2% | -15 | . | .
CCSc1nc(N2CCOCC2)c2c(c1C#N)CC(C)(C)N(C)C2 | ? | ? | -5 | 2 | -4%
CC1CN(N=Cc2ccc([N+](=O)[O-])o2)C(=N)O1 (configuration not stated) | -1% | -1% | ? | -1 | .
CCS(=O)(=O)CCn1c([N+](=O)[O-])cnc1C | -23% | -2% | -86* | -1 | 1%
CCCN1CNc2c(c(=O)[nH]c(=S)n2CCc2ccccc2Cl)C1 | . | . | 16 | . | .
Cc1ccc(S(=O)(=O)c2ccc(Cl)cc2)cc1S(=O)(=O)N(C)CC(=O)O | -10% | -3% | -9 | 1 | 1%
CSc1nncc(/C(C)=N/O)n1 | 10% | 3% | 9 | -57* | 0%
O=C(Nc1cc(S(=O)(=O)N2CCOCC2)ccc1N1CCOCC1)c1ccccc1[N+](=O)[O-] | 13% | 0% | -6 | -6 | 0%
CCOc1ccc(C(=O)CCC(=O)N2CCN(S(=O)(=O)c3cccc(F)c3)CC2)cc1 | 17% | 0% | -21 | -49* | -1%
Cc1cccc(C(P(=O)(c2ccccc2)c2ccccc2)P(=O)(c2ccccc2)c2ccccc2)n1 | -1% | 0% | -12 | -1 | 0%
COc1ccc(C2Nc3ccccc3C(=O)N2c2ccc(Cl)cc2)cc1COc1ccc(NC(C)=O)cc1 (configuration not stated) | . | . | 5 | . | .
O=C(Nc1cccc(Cl)c1N1CCOCC1)c1ccc([N+](=O)[O-])o1 | -1% | -1% | -86* | 0 | -1%
O=[S+]([O-])([O-])c1ccc2c(c1)cc([S+](=O)([O-])[O-])c1nn(-c3ccc(/C=C/c4ccc(-n5nc6c([S+](=O)([O-])[O-])cc7cc([S+](=O)([O-])[O-])ccc7c6n5)cc4[S+](=O)([O-])[O-])c([S+](=O)([O-])[O-])c3)nc12 | . | . | -20 | . | .
O=C(NCc1ccco1)/C(=C/c1ccc(C(F)(F)F)cc1)c1nc2ccccc2[nH]1 | 18µM* | ? | -1 | 1 | -2%
O=C(Nc1ccc2oc(-c3ccccc3F)nc2c1)c1cncc(Br)c1 | -5% | 1% | -8 | 0 | -1%
COc1ccccc1NC(=O)c1ccc([N+](=O)[O-])o1 | 34% | 3% | -96* | -13 | .
COc1ccc(C2Nc3ccc(NC(C)=O)cc3C(=O)N2Cc2cccc(Cl)c2)cc1COc1ccc(NC(C)=O)cc1 (configuration not stated) | . | . | 6 | . | .
CC(C)CNC(=S)NC(=O)c1ccc([N+](=O)[O-])cc1 | -3% | 0% | 2 | 2 | 2%
O=C(CNCc1ccccn1)N1CCc2ccccc2C1 | 17% | -1% | 1 | -44* | -1%
CCOC(=O)N1C(COCc2ccccc2)C=CCS1(=O)=O (configuration not stated) | . | . | -5 | . | .
Cc1nnc(N2C(=O)C(O)=C(C(=O)c3ccco3)C2c2ccc(C(C)(C)C)cc2)s1 (configuration not stated) | 26µM* | ? | 18 | 0 | -9%
CCN(CC)S(=O)(=O)c1ccc(C)c(NC(=O)COc2ccc(Cl)cc2Br)c1 | 19% | -1% | 0 | -56* | 2%
